# Measured values taken from PubChem BioAssay.
# Inconclusive results are not listed. For some of these results: Results with a measured potency or affinity are listed apart. The source made the active and inactive calls. Unless noted, no rule for the calls is given here.
# Assays:
# [1] = target: Calcium-dependent protein kinase 1 (Plasmodium falciparum (isolate 3D7)) (UniProt P62344); test: PfCDPK1 kinase inhibitors, biochemical, TCAMS library (AID 1159585; cut-off not given, nearly all actives have IC50 up to about 0.98 µM;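 also: inhibitors leave more ATP so luminescence rises with inhibition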); conditions: recombinant PfCDPK1, Kinase-Glo ATP depletion luminescence
# [2] = target: Plasmodium falciparum protein kinase 6 (PK6, PF3D7_1337100) (UniProt Q8IDW1); test: PfPK6 kinase inhibitors, biochemical, TCAMS library (AID 1159586); conditions: recombinant PfPK6, Kinase-Glo ATP depletion luminescence
# [3] = target: Protein kinase 7 (PK7), Plasmodium falciparum 3D7 (PF3D7_0213400) (UniProt Q7YTF7); test: inhibition of Plasmodium PK7 catalytic activity – biochemical, TCAMS antimalarial set, Kinase-Glo luminescence (AID 1159587); conditions: recombinant PfPK7, Kinase-Glo ATP depletion luminescence
# [4] = target: Calcium-dependent protein kinase 4 (Plasmodium falciparum (isolate 3D7)) (UniProt Q8IBS5); test: PfCDPK4 kinase inhibitors, biochemical, TCAMS library (AID 1159588; cut-off not given, nearly all actives have IC50 up to about 0.91 µM); conditions: recombinant PfCDPK4, Kinase-Glo ATP depletion luminescence
# [5] = target: ATP-dependent translocase ABCB1 (Homo sapiens) (UniProt P08183); test: MDR1 (ABCB1) efflux transporter inhibition, cell-based (AID 377; in the data active = fluorescence slope change above about 50%); conditions: MDR1-expressing cells, fluorescent substrate accumulation slope; stronger effect = higher value; concentration not given here
# [6] = target: 6-phosphogluconate dehydrogenase, decarboxylating (Homo sapiens) (UniProt P52209); test: 6PGD enzyme inhibitors, primary screen, biochemical, human, recombinant enzyme, NADPH absorbance (AID 1159550;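 active = at least 20% inhibition of 6-phosphogluconate dehydrogenase activity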); conditions: recombinant 6PGD, NADPH absorbance 341 nm; at 10 µM; stronger effect = higher value
# [7] = LFS_MB_P medulloblastoma growth inhibition, cell-based, chromothripsis tumors, cisplatin or BGB combos (AID 1671449; in the data active = inhibition above about 80%;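 also: cells exposed for 96 hours; 0% = vehicle DMSO and 100% = killing by high DMSO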); conditions: LFS_MB_P medulloblastoma cells
# [8] = HDN33 neuroblastoma growth inhibition, cell-based, chromothripsis tumors, cisplatin or BGB combos (AID 1671450; in the data active = inhibition above about 80%;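 also: cells exposed to compound for four days; 0% = vehicle DMSO and 100% = cell killing by high DMSO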); conditions: HDN33 neuroblastoma cells, stronger effect = higher value
# [9] = ICB984 medulloblastoma cell growth inhibition, synergistic combos for chromothripsis tumors, cisplatin or BGB combos (AID 1671451); conditions: ICB984 medulloblastoma cells, drug combinations, stronger effect = higher value;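 also: cells exposed for 96 hours before readout; 0% = vehicle DMSO and 100% = killing by high DMSO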
# [10] = LFS_MB_1R medulloblastoma cell growth inhibition, synergistic combos for chromothripsis tumors, cisplatin or BGB combos (AID 1671452; in the data active = inhibition above about 80%;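 also: cells exposed for 96 hours before readout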); conditions: LFS_MB_1R medulloblastoma cells, stronger effect = higher value
# [11] = HTB85 osteosarcoma cell growth inhibition, synergistic combos for chromothripsis tumors, BGB or cisplatin IC20 combos (AID 1671453; in the data active = inhibition above about 80%;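 also: cells exposed for 96 hours before readout; 0% = vehicle DMSO and 100% = high DMSO killing control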); conditions: HTB85 osteosarcoma cells, drug combinations, stronger effect = higher value
# [12] = CRL2098 osteosarcoma cell growth inhibition, synergistic combos for chromothripsis tumors, BGB or cisplatin IC20 combos (AID 1671454; in the data active = inhibition above about 80%;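 also: cells exposed for 96 h before readout; 0% = vehicle DMSO and 100% = killing by high DMSO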); conditions: CRL2098 osteosarcoma cells, drug combinations, stronger effect = higher value
# [13] = HD-MB03 medulloblastoma cell growth inhibition, synergistic combos for chromothripsis tumors, BGB or cisplatin IC20 combos (AID 1671455; in the data active = inhibition above about 83%;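 also: 0% = vehicle DMSO and 100% = high DMSO as cytotoxic control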); conditions: HD-MB03 medulloblastoma cells, stronger effect = higher value
# [14] = UWB1.289 ovarian carcinoma cell growth inhibition, synergistic combos for chromothripsis tumors, BGB or cisplatin combos (AID 1671456; in the data active = inhibition above about 80%;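 also: cells exposed to compound for four days; 0% = vehicle DMSO and 100% = killing by high DMSO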); conditions: UWB1.289 ovarian carcinoma cells, stronger effect = higher value
# [15] = LFS_MB_2R medulloblastoma cell growth inhibition, synergistic combos for chromothripsis tumors, cisplatin combos (AID 1671457; in the data active = inhibition above about 80%;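 also: cells exposed to compound for four days before readout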); conditions: LFS_MB_2R medulloblastoma cells, stronger effect = higher value
# [16] = MDA-MB-436 breast carcinoma cell growth inhibition, synergistic combos for chromothripsis tumors, BGB or cisplatin combos (AID 1671458); conditions: MDA-MB-436 breast carcinoma growth inhibition, drug combinations, stronger effect = higher value;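 also: cells exposed for 96 hours; 0% = vehicle DMSO and 100% = killing by high DMSO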
# [17] = UWB1.289_BRCA1 ovarian cancer growth, cell-based, BGB or cisplatin combinations (AID 1671459; in the data active = inhibition above about 80%); conditions: UWB1.289 BRCA1 ovarian carcinoma, drug combinations, stronger effect = higher value
# [18] = human astrocyte viability loss, single and combined drugs, cytotoxicity control for chromothriptic childhood tumor combination screen, cell-based, BGB or cisplatin IC20 combos (AID 1671460; in the data active = inhibition above about 80%;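 also: cells exposed to compounds for 96 hours before viability readout; 0% = vehicle and 100% = killing control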); conditions: Human astrocytes, drug combinations, stronger effect = higher value
# [19] = growth inhibition of BT084 medulloblastoma cells, cell-based, ICGC_MB145, cisplatin and BGB IC40 combos (AID 1671461; in the data active = inhibition above about 80%;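 also: cells exposed to drugs for 96 hours; 0% = vehicle DMSO and 100% = high DMSO full killing control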); conditions: drug combinations, stronger effect = higher value
# [20] = growth inhibition of RCMB18 medulloblastoma cells, cell-based, cisplatin and BGB IC40 combos (AID 1671462; in the data active = inhibition above about 80%;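 also: cells exposed to compound for four days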); conditions: stronger effect = higher value
# [21] = growth inhibition of CRL1545 osteosarcoma cells, cell-based, cisplatin and BGB IC20 combos (AID 1671464; in the data active = inhibition above about 80%;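 also: cells exposed to compound for 96 hours before readout; 0% = vehicle DMSO and 100% = high DMSO killing control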); conditions: stronger effect = higher value
# [22] = measured here: combination with BGB IC40, at 0.05 µM
# [23] = measured here: with BGB IC20 combination, at 0.5 µM
# [24] = measured here: with cisplatin IC20 combination, at 0.5 µM
# [25] = measured here: combination with cisplatin, at 0.5 µM
# [26] = measured here: combination with cisplatin, at 5 µM
# Chain of Plasmodium falciparum protein kinase 6 (PK6, PF3D7_1337100) (Q8IDW1 1-305): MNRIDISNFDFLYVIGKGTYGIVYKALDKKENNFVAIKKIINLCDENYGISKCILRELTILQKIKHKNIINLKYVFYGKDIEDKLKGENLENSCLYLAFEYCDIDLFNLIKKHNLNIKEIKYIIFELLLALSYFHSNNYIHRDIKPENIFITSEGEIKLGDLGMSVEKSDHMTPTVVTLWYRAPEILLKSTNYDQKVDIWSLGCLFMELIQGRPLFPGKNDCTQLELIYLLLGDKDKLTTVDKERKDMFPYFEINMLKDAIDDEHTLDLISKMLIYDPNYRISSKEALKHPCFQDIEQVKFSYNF
# Chain of Calcium-dependent protein kinase 1 (Plasmodium falciparum (isolate 3D7)) (P62344 whole entry, looked up): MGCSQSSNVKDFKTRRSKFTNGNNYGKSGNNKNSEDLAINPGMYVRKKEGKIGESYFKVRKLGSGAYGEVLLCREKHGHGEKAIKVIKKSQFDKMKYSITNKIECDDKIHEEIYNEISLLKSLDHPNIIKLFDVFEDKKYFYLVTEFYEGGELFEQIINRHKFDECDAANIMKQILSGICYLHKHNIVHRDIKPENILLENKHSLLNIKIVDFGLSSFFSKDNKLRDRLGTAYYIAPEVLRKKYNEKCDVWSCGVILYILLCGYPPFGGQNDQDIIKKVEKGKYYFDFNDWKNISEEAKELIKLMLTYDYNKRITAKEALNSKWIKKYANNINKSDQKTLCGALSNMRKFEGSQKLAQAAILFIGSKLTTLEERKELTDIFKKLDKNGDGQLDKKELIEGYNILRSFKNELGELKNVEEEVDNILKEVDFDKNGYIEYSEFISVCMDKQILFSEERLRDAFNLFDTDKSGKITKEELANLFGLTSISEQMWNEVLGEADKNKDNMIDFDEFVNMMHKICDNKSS
# Chain of Calcium-dependent protein kinase 4 (Plasmodium falciparum (isolate 3D7)) (Q8IBS5 whole entry, looked up): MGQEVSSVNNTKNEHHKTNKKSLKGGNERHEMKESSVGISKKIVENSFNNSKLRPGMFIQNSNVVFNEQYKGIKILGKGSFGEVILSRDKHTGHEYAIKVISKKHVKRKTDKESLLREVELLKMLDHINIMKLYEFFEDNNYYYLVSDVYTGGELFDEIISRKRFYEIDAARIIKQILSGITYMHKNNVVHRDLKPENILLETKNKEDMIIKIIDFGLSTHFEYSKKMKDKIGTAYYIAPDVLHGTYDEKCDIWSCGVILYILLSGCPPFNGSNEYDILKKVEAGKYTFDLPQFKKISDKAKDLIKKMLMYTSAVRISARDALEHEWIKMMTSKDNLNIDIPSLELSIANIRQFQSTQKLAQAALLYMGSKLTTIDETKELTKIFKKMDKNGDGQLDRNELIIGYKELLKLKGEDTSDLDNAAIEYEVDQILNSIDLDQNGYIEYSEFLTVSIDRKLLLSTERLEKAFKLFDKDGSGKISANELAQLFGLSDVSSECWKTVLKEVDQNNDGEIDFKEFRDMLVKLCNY
# Chain of Protein kinase 7 (PK7), Plasmodium falciparum 3D7 (PF3D7_0213400) (Q7YTF7 1-343): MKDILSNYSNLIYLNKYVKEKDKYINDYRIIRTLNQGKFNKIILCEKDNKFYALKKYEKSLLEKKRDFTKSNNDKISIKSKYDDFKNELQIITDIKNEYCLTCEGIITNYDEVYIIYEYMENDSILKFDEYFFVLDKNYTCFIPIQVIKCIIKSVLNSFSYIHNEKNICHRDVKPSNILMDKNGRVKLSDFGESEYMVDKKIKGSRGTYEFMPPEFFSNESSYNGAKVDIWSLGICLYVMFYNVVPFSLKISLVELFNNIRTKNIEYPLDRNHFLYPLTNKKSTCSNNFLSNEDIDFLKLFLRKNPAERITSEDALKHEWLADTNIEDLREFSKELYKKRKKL
# Chain of 6-phosphogluconate dehydrogenase, decarboxylating (Homo sapiens) (P52209 whole entry, looked up): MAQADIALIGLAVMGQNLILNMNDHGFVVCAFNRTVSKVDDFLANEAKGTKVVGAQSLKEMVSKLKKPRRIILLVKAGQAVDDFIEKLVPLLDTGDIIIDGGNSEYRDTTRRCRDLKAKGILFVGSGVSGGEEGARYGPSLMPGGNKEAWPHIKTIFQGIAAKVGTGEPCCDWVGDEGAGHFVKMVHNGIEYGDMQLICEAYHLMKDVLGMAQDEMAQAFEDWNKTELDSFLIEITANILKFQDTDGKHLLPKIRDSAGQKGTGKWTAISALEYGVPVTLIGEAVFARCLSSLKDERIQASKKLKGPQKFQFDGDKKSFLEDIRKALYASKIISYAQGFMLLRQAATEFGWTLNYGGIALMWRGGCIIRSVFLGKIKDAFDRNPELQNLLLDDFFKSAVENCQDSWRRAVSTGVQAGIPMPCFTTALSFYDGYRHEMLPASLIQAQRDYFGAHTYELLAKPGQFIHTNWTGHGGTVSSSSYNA
# Chain of ATP-dependent translocase ABCB1 (Homo sapiens) (P08183 whole entry, looked up): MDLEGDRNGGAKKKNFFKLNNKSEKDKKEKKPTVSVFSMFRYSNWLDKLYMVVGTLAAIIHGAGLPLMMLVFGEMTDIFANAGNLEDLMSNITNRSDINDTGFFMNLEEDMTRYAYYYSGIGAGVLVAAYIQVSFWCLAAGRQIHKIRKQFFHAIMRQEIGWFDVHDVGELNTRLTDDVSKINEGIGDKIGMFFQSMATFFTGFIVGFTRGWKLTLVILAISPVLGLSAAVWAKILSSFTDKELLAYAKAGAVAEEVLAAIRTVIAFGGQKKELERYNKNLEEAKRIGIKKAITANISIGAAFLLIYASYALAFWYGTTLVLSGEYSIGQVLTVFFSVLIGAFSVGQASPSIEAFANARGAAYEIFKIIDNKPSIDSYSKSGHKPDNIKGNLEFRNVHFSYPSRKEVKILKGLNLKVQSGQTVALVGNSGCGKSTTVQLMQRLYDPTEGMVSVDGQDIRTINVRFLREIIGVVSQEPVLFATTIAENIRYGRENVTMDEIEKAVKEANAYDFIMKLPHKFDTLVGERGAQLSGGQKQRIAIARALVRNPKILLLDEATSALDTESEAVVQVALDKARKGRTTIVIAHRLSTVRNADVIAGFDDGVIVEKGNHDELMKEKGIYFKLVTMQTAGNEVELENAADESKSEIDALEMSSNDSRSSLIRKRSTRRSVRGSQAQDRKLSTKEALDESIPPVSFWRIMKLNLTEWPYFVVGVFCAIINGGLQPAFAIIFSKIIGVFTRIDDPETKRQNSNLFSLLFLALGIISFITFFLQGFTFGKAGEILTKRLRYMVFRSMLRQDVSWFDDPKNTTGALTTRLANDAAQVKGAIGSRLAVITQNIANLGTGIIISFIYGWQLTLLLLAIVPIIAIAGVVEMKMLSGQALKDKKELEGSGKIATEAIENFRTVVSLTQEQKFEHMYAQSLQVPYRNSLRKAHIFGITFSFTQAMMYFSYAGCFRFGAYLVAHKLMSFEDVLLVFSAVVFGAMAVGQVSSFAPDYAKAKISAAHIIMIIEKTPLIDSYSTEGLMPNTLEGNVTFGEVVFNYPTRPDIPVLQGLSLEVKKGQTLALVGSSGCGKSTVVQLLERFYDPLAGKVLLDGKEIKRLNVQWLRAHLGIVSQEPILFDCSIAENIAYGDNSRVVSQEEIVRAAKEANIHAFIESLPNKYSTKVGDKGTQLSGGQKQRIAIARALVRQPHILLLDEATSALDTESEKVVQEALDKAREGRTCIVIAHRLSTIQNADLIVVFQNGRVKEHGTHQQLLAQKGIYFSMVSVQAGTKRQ
smiles,measurement,setting,value
CCC[C@@H]([C@H](CC1CCCCC1)C(=O)N[C@H](C(=O)Nc1ccccn1)[C@H](C)CC)N(O)C=O,outcome,[1],inactive
same,outcome,[2],inactive
same,outcome,[3],inactive
same,outcome,[4],inactive
CN(C)c1nc(N/N=C/c2cc(Cl)ccc2O)nc(Nc2ccc(F)cc2)n1,outcome,[1],inactive
same,outcome,[2],inactive
same,outcome,[3],inactive
same,outcome,[4],inactive
COc1ccc(Nc2nc(N/N=C/c3cc(Br)c(O)cc3O)nc(Nc3ccc([N+](=O)[O-])cc3)n2)cc1,outcome,[1],inactive
same,outcome,[2],inactive
same,outcome,[3],inactive
same,outcome,[4],inactive
CCCO[C@H](C(=O)OC)[C@H](CC1Cc2ccccc2C1)C(=O)NCCC1=CCCCC1,outcome,[1],inactive
same,outcome,[2],inactive
same,outcome,[3],inactive
same,outcome,[4],inactive
c1cc2nc(CCCCCc3nc4ccc(C5=N[C@H]6CCCC[C@H]6N5)cc4[nH]3)[nH]c2cc1C1=N[C@H]2CCCC[C@H]2N1,outcome,[1],inactive
same,outcome,[2],inactive
same,outcome,[3],inactive
same,outcome,[4],inactive
Cc1cccc2[nH]c(-c3cccc(-c4cccc(NC(=O)Cc5ccc[n+]([O-])c5)c4)c3)nc12,outcome,[1],inactive
same,outcome,[2],inactive
same,outcome,[3],inactive
same,outcome,[4],inactive
Oc1cccc(-c2nc(-c3ccc4oc5ccc(-c6nc(-c7cccc(O)c7)[nH]c6-c6ccccc6)cc5c4c3)c(-c3ccccc3)[nH]2)c1,outcome,[1],inactive
same,outcome,[2],inactive
same,outcome,[3],inactive
same,outcome,[4],inactive
CO[C@@H]1[C@@H](OC2OC(C)C(OC3CC(C)(O)C(O)C(C)O3)C(N(C)C)C2O)[C@@H](CC=O)C[C@@H](C)[C@@H](OC2CCC(N(C)C)C(C)O2)/C=C/C=C/C[C@@H](C)OC(=O)C[C@H]1O (some centres not stated),fluorescence slope change,[5],23.5% (inactive)
same,inhibition,[6],5.19% (inactive)
Oc1ccc(/C=N/NC(=S)Nc2cccc3ccccc23)c(O)c1,outcome,[1],inactive
same,outcome,[2],inactive
same,outcome,[3],inactive
same,outcome,[4],inactive
c1cc2nc(CCCCc3nc4ccc(C5=N[C@@H]6CCCC[C@@H]6N5)cc4[nH]3)[nH]c2cc1C1=N[C@@H]2CCCC[C@@H]2N1,outcome,[1],inactive
same,outcome,[2],inactive
same,outcome,[3],inactive
same,outcome,[4],inactive
CCC[C@@H]([C@H](CC1CCCCC1)C(=O)N[C@H](C(=O)Nc1nccc(N)n1)C(C)(C)C)N(O)C=O,outcome,[1],inactive
same,outcome,[2],inactive
same,outcome,[3],inactive
same,outcome,[4],inactive
CN(C)C[C@H](O)[C@H](c1ccccc1)c1ccc(Cl)cc1,outcome,[1],inactive
same,outcome,[2],inactive
same,outcome,[3],inactive
same,outcome,[4],inactive
CC1(C(=O)O)CCC2(C)CCC3(C)C(=CC(=O)C4C5(C)CCC(OC(=O)CCC(=O)O)C(C)(C)C5CCC43C)C2C1 (configuration not stated),inhibition,[6],6.14% (inactive)
same,inhibition,"[7]; at 0.5 µM, stronger effect = higher value",-21.3% (inactive)
same,inhibition,"[7]; measured here: combination with BGB IC20, at 0.005 µM",-7.44%
same,inhibition,"[7]; measured here: combination with BGB IC40, at 0.005 µM",-24.5%
same,inhibition,[7]; [22],-6.64%
same,inhibition,"[7]; measured here: combination with cisplatin, at 0.5 µM, stronger effect = higher value",-25.4%
same,inhibition,"[7]; measured here: combination with cisplatin, at 5 µM, stronger effect = higher value",6.61%
same,inhibition,"[8]; BGB combo, at 5 µM",-10.4%
same,inhibition,[8]; at 0.5 µM,-10.5% (inactive)
same,inhibition,"[8]; cisplatin combo, at 5 µM",-11.2%
same,inhibition,[8]; [23],-1.57%
same,inhibition,[8]; [24],-3.76%
same,inhibition,"[8]; single agent, at 5 µM",0.047%
same,inhibition,"[9]; BGB IC20 combo, at 0.005 µM",-6.54%
same,inhibition,"[9]; BGB IC40 combo, at 0.005 µM",-25.3%
same,inhibition,"[9]; BGB IC40 combo, at 0.05 µM",3.64%
same,inhibition,[9]; at 0.5 µM,-16.5% (inactive)
same,inhibition,"[9]; cisplatin combo, at 0.05 µM",3.64%
same,inhibition,"[9]; cisplatin combo, at 0.5 µM",-24%
same,inhibition,"[9]; cisplatin combo, at 5 µM",-37.6%
same,inhibition,"[9]; measured here: 5 uM single agent, at 5 µM",-21.7%
same,inhibition,[10]; at 0.5 µM,-0.8% (inactive)
same,inhibition,[10]; [22],-15.6%
same,inhibition,[10]; [25],21.2%
same,inhibition,[10]; [26],-0.5%
same,inhibition,[11]; at 0.5 µM,-18% (inactive)
same,inhibition,"[11]; measured here: with BGB IC20, at 0.5 µM",-38.9%
same,inhibition,"[11]; measured here: with BGB IC20, at 5 µM",-13.2%
same,inhibition,"[11]; measured here: with cisplatin IC20, at 0.5 µM",-4%
same,inhibition,"[11]; measured here: with cisplatin IC20, at 5 µM",-11%
same,inhibition,"[11]; single agent, at 5 µM",-22.6%
same,inhibition,[12]; at 0.5 µM,-75% (inactive)
same,inhibition,"[12]; measured here: combination with BGB at IC20, at 0.5 µM",-54.3%
same,inhibition,"[12]; measured here: combination with cisplatin at IC20, at 0.5 µM",-113%
same,inhibition,[13]; at 0.5 µM,0.23% (inactive)
same,inhibition,"[13]; measured here: combo with BGB at IC20, at 0.5 µM",-6.04%
same,inhibition,"[13]; measured here: combo with cisplatin at IC20, at 0.5 µM",5.01%
same,inhibition,[14]; at 0.5 µM,-3.45% (inactive)
same,inhibition,"[14]; measured here: inhibition with BGB combination, at 0.05 µM",-24.1%
same,inhibition,"[14]; measured here: inhibition with cisplatin combination, at 0.05 µM",-15.6%
same,inhibition,[15]; at 0.5 µM,-24.3% (inactive)
same,inhibition,[15]; [25],-26.3%
same,inhibition,[15]; [26],-19.2%
same,inhibition,[16]; at 0.5 µM,-23.5% (inactive)
same,inhibition,"[16]; measured here: BGB combination, at 0.5 µM",-21%
same,inhibition,"[16]; measured here: BGB combination, at 5 µM",-30.2%
same,inhibition,"[16]; measured here: cisplatin combination, at 0.5 µM",-40.5%
same,inhibition,"[16]; measured here: cisplatin combination, at 5 µM",-24%
same,inhibition,"[17]; BGB combination, concentration series, at 5 µM",-13.7%
same,inhibition,[17]; at 0.5 µM,-12.8% (inactive)
same,inhibition,"[17]; cisplatin combination, concentration series, at 5 µM",3.23%
same,inhibition,[18]; at 0.5 µM,-10.9% (inactive)
same,inhibition,"[18]; measured here: combo with BGB IC20, at 0.5 µM",-14.8%
same,inhibition,"[18]; measured here: combo with cisplatin IC20, at 0.5 µM",-13.4%
same,inhibition,[19]; at 0.5 µM,-17.1% (inactive)
same,inhibition,"[19]; cisplatin combination, at 0.5 µM",5.31%
same,inhibition,"[19]; cisplatin combination, at 5 µM",-38.2%
same,inhibition,"[19]; measured here: BGB IC40 combination 0.05 uM, at 0.05 µM",-1.75%
same,inhibition,"[19]; single agent, at 5 µM",-40.2%
same,inhibition,[20]; at 0.5 µM,-19.6% (inactive)
same,inhibition,"[20]; cisplatin combo, at 5 µM",13.2%
same,inhibition,"[20]; measured here: BGB IC40 combination, at 0.05 µM",-21.9%
same,inhibition,[20]; [25],-3.15%
same,inhibition,"[20]; single agent, at 5 µM",-16.1%
same,inhibition,[21]; at 0.5 µM,-42.7% (inactive)
same,inhibition,[21]; [23],-46.3%
same,inhibition,[21]; [24],-40.9%
same,inhibition,"[21]; single agent, at 0.05 µM",5.52%
same,inhibition,"[21]; single agent, at 5 µM",7.12%
C/C(=N\NC(N)=O)C1=C(O)C(c2ccccc2)N(C2CCCCC2)C1=O (configuration not stated),outcome,[1],inactive
same,outcome,[2],inactive
same,outcome,[3],inactive
same,outcome,[4],inactive
CN(C)c1nc(NCc2ccccc2)nc(N/N=C/c2cc([N+](=O)[O-])ccc2O)n1,outcome,[1],inactive
same,outcome,[2],inactive
same,outcome,[3],inactive
same,outcome,[4],inactive
NC(N)=N/N=C/c1c[nH]c2ccc(-c3ccccc3)cc12,outcome,[1],inactive
same,outcome,[2],inactive
same,outcome,[3],inactive
same,outcome,[4],inactive
